Our source for the inhibition values is ChEMBL document CHEMBL1961873, “Compounds: GSK PKIS; Assays: Nanosyn kinase panel” (2012).

In experiment [1] the target is Serine/threonine-protein kinase pim-2 (Homo sapiens) (UniProt Q9P1W9). Conditions: at 1 µM.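 Also: each value is a mean of the inhibition measurements against the kinase.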
Experiment [2] deals with Serine/threonine-protein kinase pim-3 (Homo sapiens) (UniProt Q86V86). Conditions: at 0.1 µM.
Experiment [3] has the same target. Conditions: at 1 µM.
Experiment [4] deals with T1, MAP kinase-activated protein kinase 5 (Homo sapiens) (UniProt Q8IW41).
T1 sequence (whole entry): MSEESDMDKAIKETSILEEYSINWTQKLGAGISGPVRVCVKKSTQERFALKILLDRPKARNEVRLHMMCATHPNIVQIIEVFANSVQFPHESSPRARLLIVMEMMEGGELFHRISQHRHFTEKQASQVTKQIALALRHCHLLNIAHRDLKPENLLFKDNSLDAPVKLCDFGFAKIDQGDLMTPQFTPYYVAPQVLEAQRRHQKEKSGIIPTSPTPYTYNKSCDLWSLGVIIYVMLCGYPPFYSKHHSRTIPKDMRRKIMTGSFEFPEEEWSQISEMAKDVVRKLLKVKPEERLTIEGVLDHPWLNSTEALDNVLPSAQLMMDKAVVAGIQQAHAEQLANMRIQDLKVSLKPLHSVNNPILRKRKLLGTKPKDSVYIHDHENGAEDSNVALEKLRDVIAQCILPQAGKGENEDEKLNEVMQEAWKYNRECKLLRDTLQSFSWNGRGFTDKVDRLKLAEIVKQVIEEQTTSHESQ
Conditions: at 0.1 µM.

Experiment [5] addresses T1, MAP kinase-activated protein kinase 5 (Homo sapiens). Conditions: at 1 µM.
For experiment [6], the target named is Serine/threonine-protein kinase SIK1 (Homo sapiens) (UniProt P57059). The conditions noted are these: at 0.1 µM.
Serine/threonine-protein kinase SIK1 (Homo sapiens), sequence (P57059 whole entry): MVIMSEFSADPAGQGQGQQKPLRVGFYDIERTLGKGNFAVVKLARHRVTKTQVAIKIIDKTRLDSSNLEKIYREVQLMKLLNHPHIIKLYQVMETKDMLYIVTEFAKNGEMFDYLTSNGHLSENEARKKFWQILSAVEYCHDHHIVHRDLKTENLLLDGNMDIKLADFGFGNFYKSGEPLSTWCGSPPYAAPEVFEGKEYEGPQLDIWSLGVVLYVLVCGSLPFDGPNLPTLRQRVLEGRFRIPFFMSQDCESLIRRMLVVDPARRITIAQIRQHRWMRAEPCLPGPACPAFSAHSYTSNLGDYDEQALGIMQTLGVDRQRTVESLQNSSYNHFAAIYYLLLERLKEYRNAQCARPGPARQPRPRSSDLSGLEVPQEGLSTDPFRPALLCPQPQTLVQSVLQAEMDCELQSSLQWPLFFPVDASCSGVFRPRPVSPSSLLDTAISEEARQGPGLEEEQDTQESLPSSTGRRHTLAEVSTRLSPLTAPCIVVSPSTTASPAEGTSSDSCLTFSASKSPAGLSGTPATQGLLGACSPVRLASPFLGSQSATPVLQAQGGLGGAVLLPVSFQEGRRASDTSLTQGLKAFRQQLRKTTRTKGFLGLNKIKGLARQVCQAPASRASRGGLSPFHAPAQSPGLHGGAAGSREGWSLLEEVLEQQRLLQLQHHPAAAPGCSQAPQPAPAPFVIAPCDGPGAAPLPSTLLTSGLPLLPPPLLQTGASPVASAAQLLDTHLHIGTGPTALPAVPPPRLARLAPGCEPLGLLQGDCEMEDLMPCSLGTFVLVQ
For experiment [7] the target is unchanged. The conditions noted are these: at 1 µM.
Experiment [8] deals with Serine/threonine-protein kinase SIK2 (Homo sapiens) (UniProt Q9H0K1). Conditions: at 0.1 µM.
Serine/threonine-protein kinase SIK2 (Homo sapiens), sequence (Q9H0K1 whole entry, looked up): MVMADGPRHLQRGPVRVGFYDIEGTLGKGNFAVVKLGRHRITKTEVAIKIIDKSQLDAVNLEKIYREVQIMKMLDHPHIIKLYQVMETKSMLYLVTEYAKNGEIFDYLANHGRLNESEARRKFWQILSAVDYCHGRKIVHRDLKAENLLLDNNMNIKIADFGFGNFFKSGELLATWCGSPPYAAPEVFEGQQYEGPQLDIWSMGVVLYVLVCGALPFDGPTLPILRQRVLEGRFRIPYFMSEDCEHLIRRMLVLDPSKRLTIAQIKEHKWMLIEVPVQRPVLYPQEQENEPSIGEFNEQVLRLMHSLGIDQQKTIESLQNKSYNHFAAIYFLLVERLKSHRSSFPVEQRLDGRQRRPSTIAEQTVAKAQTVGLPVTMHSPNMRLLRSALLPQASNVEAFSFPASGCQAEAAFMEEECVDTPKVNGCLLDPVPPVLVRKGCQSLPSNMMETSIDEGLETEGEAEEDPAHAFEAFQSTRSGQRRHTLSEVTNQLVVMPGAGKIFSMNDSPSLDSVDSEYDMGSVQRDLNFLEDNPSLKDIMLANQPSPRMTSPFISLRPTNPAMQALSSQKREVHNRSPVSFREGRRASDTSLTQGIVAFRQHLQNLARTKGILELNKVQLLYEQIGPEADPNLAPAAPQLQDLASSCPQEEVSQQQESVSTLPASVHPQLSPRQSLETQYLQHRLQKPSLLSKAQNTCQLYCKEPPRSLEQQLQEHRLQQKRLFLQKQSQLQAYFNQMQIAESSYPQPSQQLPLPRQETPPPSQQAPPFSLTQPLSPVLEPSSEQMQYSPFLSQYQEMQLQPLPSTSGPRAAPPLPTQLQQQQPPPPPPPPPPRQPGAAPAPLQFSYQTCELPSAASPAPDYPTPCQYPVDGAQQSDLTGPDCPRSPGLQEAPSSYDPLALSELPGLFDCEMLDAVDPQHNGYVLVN
Experiment [9] has the same target. Conditions: at 1 µM.
Experiment [10] has as its target T2, Serine/threonine-protein kinase TBK1 (Homo sapiens) (UniProt Q9UHD2).
T2 sequence (whole entry): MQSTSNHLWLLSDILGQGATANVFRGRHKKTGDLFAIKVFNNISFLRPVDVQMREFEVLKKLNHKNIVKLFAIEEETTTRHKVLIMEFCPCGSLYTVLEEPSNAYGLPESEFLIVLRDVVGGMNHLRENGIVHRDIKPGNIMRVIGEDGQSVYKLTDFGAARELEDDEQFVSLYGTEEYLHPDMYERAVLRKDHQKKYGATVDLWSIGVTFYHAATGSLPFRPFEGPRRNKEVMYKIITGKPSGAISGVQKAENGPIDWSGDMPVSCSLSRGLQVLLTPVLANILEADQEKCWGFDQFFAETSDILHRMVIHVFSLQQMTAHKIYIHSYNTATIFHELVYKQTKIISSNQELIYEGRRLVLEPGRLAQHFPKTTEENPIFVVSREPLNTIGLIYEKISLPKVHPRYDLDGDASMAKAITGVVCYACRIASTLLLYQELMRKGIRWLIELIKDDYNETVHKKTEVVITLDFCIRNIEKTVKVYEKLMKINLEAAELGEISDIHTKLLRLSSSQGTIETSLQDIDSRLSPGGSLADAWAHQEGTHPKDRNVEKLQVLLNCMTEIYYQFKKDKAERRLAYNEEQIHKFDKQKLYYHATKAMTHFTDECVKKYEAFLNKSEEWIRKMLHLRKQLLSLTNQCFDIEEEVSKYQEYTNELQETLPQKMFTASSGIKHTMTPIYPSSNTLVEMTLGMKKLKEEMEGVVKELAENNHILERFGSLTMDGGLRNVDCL
The conditions noted are these: at 0.1 µM.

Experiment [11] addresses T2, Serine/threonine-protein kinase TBK1 (Homo sapiens). Conditions: at 1 µM.
Experiment [12] deals with T3, Testis-specific serine/threonine-protein kinase 1 (Homo sapiens) (UniProt Q9BXA7).
T3 sequence (whole entry): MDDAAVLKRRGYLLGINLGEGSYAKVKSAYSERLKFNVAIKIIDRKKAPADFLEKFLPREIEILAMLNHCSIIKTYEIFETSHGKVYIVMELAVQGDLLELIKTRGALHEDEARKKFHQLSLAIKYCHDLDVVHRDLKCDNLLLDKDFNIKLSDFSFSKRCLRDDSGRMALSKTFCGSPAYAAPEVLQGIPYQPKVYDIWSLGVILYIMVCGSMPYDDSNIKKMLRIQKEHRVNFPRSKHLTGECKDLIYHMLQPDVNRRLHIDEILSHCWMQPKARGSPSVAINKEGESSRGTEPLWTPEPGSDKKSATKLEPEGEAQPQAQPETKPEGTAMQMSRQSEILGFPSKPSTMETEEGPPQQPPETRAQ
The conditions noted are these: at 0.1 µM.

For experiment [13], the target named is T3, Testis-specific serine/threonine-protein kinase 1 (Homo sapiens). Conditions: at 1 µM.
The target of experiment [14] is T4, Testis-specific serine/threonine-protein kinase 2 (Homo sapiens) (UniProt Q96PF2).
T4 sequence (whole entry): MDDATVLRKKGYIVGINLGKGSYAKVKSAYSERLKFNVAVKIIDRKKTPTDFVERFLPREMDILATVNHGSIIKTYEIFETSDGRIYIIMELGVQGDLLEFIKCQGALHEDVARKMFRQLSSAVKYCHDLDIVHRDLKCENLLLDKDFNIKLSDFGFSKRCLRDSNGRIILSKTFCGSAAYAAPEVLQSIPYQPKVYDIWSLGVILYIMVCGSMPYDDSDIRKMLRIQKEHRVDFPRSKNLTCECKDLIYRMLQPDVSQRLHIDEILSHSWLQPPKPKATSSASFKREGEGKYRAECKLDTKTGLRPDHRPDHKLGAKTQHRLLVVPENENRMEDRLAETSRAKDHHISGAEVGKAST
The conditions noted are these: at 0.1 µM.

The target of experiment [15] is T4, Testis-specific serine/threonine-protein kinase 2 (Homo sapiens). The conditions noted are these: at 1 µM.
Experiment [16] has as its target Casein kinase I isoform alpha (Homo sapiens) (UniProt P48729). Conditions: at 0.1 µM.
The target is the same in experiment [17]. Conditions: at 1 µM.
Experiment [18] deals with Casein kinase I isoform gamma-1 (Homo sapiens) (UniProt Q9HCP0). The conditions noted are these: at 0.1 µM.
Casein kinase I isoform gamma-1 (Homo sapiens), sequence (Q9HCP0 whole entry, looked up, canonical isoform): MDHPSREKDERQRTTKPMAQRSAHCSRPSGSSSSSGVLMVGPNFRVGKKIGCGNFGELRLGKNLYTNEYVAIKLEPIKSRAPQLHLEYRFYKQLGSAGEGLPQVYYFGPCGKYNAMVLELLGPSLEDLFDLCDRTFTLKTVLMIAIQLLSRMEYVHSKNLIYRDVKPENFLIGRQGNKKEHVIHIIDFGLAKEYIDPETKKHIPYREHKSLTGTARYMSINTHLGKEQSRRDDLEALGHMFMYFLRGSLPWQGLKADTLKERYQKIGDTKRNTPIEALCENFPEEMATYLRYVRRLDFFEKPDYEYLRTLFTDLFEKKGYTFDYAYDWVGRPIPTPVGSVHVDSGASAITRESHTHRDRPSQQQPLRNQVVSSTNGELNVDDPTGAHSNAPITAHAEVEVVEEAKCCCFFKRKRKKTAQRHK
Experiment [19] shares this target. Conditions: at 1 µM.
The target in experiment [20] is Casein kinase I isoform gamma-2 (Homo sapiens) (UniProt P78368). Conditions: at 0.1 µM.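 Also: values are mean inhibition figures reported as part of the GSK PKIS dataset.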
Casein kinase I isoform gamma-2 (Homo sapiens), sequence (P78368 whole entry, looked up, canonical isoform): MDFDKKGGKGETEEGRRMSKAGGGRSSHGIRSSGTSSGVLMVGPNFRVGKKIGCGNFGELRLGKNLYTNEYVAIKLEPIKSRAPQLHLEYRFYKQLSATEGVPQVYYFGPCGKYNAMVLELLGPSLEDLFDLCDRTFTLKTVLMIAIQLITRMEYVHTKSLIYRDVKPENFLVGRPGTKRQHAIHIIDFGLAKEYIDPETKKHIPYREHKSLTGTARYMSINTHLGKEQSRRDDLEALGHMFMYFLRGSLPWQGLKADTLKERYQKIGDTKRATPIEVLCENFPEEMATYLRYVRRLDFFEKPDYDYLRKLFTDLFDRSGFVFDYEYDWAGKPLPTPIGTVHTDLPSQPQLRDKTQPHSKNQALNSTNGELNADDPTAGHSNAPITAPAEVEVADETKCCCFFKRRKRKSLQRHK

Casein kinase I isoform alpha (Homo sapiens), sequence (P48729 2-337 limits assumed): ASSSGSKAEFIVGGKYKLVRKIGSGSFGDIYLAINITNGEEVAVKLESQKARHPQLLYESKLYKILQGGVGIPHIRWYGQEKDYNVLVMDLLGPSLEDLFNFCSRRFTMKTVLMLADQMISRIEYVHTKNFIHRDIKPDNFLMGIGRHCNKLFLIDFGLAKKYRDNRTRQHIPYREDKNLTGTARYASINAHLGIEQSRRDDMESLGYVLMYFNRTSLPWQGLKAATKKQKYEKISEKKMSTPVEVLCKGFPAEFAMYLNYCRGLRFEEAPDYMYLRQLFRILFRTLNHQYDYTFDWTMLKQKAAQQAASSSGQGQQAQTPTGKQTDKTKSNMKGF
Serine/threonine-protein kinase pim-2 (Homo sapiens), sequence (Q9P1W9 whole entry, looked up): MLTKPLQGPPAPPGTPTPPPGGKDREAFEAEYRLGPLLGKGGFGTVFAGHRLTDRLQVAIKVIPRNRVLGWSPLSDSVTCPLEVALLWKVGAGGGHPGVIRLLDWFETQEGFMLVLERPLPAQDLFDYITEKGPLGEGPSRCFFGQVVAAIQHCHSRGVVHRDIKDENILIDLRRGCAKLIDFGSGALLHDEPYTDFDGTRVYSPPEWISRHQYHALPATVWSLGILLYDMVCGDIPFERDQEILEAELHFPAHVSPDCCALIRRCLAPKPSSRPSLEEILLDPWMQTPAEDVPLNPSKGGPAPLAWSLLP

A word on the inhibition: it is the relative decrease from the control value, in per cent. With `O=C(NCC1CC1)c1ccc(-c2cccc(C(=O)NC3CC3)c2)cc1`, the inhibition in experiment [1] is 0.96%; in [2] it was -0.84%; in experiment [3], -3.1%; in experiment [4], 0.6%; in experiment [5], -0.88%; in experiment [6], 0.25%. The inhibition is 4.41% in experiment [7]; -1.64% in [8]; -0.16% in experiment [9]; 2.28% in [10]; 0.69% in experiment [11]; 2.17% in experiment [12]. Besides, the inhibition in experiment [13] was -0.94%; in experiment [14], 0.33%; in [15] it was -1.83%; in experiment [16], 2.21%; in [17], 3.38%; in experiment [18], 2.43%. In addition, the inhibition in [19] amounted to 3.84%; in [20] it was 1.59%.

For `Cc1ccc(C(=O)NC2CCC2)cc1-c1ccc(C(=O)NCC2CC2)cc1`, the inhibition in experiment [1] was -0.13%; in [2], -0.5%; in experiment [3], 0.14%; in [4], 0.63%; in [5], -0.21%; in experiment [6] it was 6.34%. Further, the inhibition in [7] was found to be 3.12%; in experiment [8] it was 1.33%; in [9], 0.45%; in experiment [10], 1.61%; in experiment [11], 2.24%; in experiment [12] it was 2.11%. Also, the inhibition in experiment [13] was 1.32%; in experiment [14], 0.09%; in [15] it was -0.03%; in [16], 3.36%; in experiment [17], 6.49%; in experiment [18], 2.64%. Besides, the inhibition was 3.13% in experiment [19] and 1.72% in experiment [20].

Consider `COc1ccc(C2=C(N3CCc4ccccc43)C(=O)NC2=O)cc1`, for which the inhibition in experiment [1] is 0.67%; in [2], -0.2%; in experiment [3], 0.86%; in experiment [4], 1.93%; in experiment [5], 2.12%; in [6], 8.63%. The inhibition was 8.47% in [7]; 6.36% in [8]; 11.3% in experiment [9]; 0.88% in [10]; 7.18% in [11]; 4.87% in experiment [12]. The inhibition in experiment [13] is 6.13%; in [14] it was 3.64%; in [15], 3.35%; in [16], 3.74%; in experiment [17], 8.77%; in experiment [18], 3.77%. Also, the inhibition in experiment [19] was 4.09%; in [20] it was 3.12%.

With `Fc1ccc(-c2ncn(CCCN3CCOCC3)c2-c2ccncc2)cc1`, the inhibition in experiment [1] was 0.84%; in experiment [2] it was -1.36%; in experiment [3], -2.93%; in experiment [4] it was -0.65%; in experiment [5], -1.42%; in [6] it was -2.01%. Besides, the inhibition in experiment [7] was 3.56%; in [8] it was -2.31%; in experiment [9] it was 2.48%; in [10], 1.21%; in experiment [11], 0.48%; in [12], -0.41%. Further, the inhibition in experiment [13] is -0.42%; in [14], -1.62%; in [15], -0.63%; in [16], 2.04%; in experiment [17], 5.39%; in experiment [18], 0.8%. Further, the inhibition came out at 1.79% in [19] and 1.74% in experiment [20].

Turning to `NC(=O)c1cc(-c2ccc(F)cc2)cc(-c2ccncc2)c1N`, the inhibition in experiment [1] was -1.22%; in experiment [2], -0.69%; in experiment [3] it was -5.17%; in [4], 1.11%; in experiment [5] it was 2.54%; in [6] it was 4.79%. Further, the inhibition in experiment [7] stood at 9.72%; in experiment [8], 7.37%; in experiment [9], 8.31%; in experiment [10], 3.66%; in experiment [11] it was 2.04%; in experiment [12], 3.98%. Moreover, the inhibition amounted to 5.61% in [13]; 2.71% in experiment [14]; 4.29% in experiment [15]; 6.79% in experiment [16]; 2.14% in experiment [17]; 4.19% in experiment [18]. Besides, the inhibition in experiment [19] turned out to be 4.95%; in [20], 3.82%.

Consider `c1ccc(Oc2ccc(Nc3ncc(-c4ccccc4)o3)cc2)cc1`, for which the inhibition in experiment [1] worked out at 0.53%; in [2] it was 0.36%; in [3], 1.18%; in experiment [4], 0.66%; in experiment [5] it was 0.94%; in [6], 2.57%. Besides, the inhibition turned out to be 3.12% in [7]; 1.87% in [8]; 1.2% in [9]; 3.15% in experiment [10]; 2.41% in experiment [11]; 1.11% in experiment [12]. Besides, the inhibition in experiment [13] is 1.56%; in [14], 0.35%; in [15], 0.74%; in experiment [16], 5.38%; in experiment [17], 7.2%; in experiment [18], 0.74%. Also, the inhibition came to 2.02% in experiment [19] and 0.49% in experiment [20].

On to `CN(C)c1ccc2c(c1)/C(=C/Nc1ccc(S(N)(=O)=O)cc1)C(=O)N2`, for which the inhibition in experiment [1] is 1.18%; in [2] it was 0.39%; in experiment [3] it was 0.56%; in experiment [4], 0.23%; in [5], 0.46%; in experiment [6], 3.94%. Besides, the inhibition in experiment [7] came out at 14.7%; in [8] it was 5.24%; in experiment [9], 18.2%; in experiment [10], 6.65%; in [11], 49.7%; in experiment [12] it was 2.84%. Moreover, the inhibition in experiment [13] was 9.92%; in [14] it was 0.44%; in [15] it was 1.25%; in experiment [16], 1.06%; in experiment [17], 2.88%; in experiment [18] it was 1.12%. For the same compound, the results for the inhibition in experiment [19] and in experiment [20] were 1.57% and 1.13%, respectively.
